In PubChem BioAssay (EPA / NIEHS):
Active and inactive are the calls of the source. Rule for the calls: active = hit-call score of the fitted dose curve at least 0.9, where 1 is the maximum; inactive = score below 0.9.

Legend:
[1] = APR_HepG2_NuclearSize_72hr: Apredica 72-hour HepG2 Assay for Nuclear Size (AID 2282925); details: high-content imaging, actives raise or lower the signal
Summary of the method: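 HepG2 cells dosed 72 h at 0.39–200 uM (10 concentrations, duplicate) in 0.5% v/v DMSO final. Fixed, Hoechst 33342-stained nuclei imaged; nuclear diameter measured by automated image analysis. Bidirectional fit versus DMSO.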

[2] = ATG_CRE_CIS: Attagene CIS-FACTORIAL HepG2 Assay for human cAMP Responsive Element (CRE) binding protein 3 (AID 2282926); details: HepG2 CRE cis-reporter, Attagene multiplexed mRNA; actives raise or lower the signal
Summary of the method: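 Transfected HepG2 were treated for 24 hours, then RNA was extracted and reporter cDNA amplified with sequence-specific primers. Labelled fragments were separated by capillary electrophoresis, and the CRE signal was fitted bidirectionally with DMSO as baseline.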

[3] = target: CCAAT/enhancer-binding protein beta (Homo sapiens) (UniProt P17676); assay: ATG_C_EBP_CIS: Attagene CIS-FACTORIAL HepG2 Assay for human CCAAT/Enhancer Binding Protein (C/EBP) beta (AID 2282927); details: HepG2 Attagene cis-factorial transcription factor reporter; actives raise or lower the signal
CCAAT/enhancer-binding protein beta (Homo sapiens), sequence (P17676 whole entry, looked up): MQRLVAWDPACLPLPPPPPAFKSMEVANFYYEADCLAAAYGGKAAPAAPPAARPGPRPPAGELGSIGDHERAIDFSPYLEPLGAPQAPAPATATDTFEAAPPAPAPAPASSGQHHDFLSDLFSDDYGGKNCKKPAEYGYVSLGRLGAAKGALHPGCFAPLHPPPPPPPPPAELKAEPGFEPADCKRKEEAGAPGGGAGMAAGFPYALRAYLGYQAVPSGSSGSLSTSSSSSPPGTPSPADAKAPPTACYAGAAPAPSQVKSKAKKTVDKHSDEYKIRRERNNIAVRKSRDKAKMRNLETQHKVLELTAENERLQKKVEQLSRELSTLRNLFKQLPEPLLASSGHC
Summary of the method: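 Transiently transfected HepG2 (MRTU library, endogenous TF-driven promoters); 24 h dosing; total RNA → oligo(dT) RT → PCR → 6-FAM primer extension → HpaI digest → CE; fit bidirectionally vs DMSO.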

[4] = ATG_CMV_CIS: Attagene CIS-FACTORIAL HepG2 Assay for human CMV (Internal Marker) (AID 2282928); details: HepG2 CMV promoter reporter, transcription factor profiling; actives raise or lower the signal;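 note: endpoint acts as a background internal control marker rather than a target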
Summary of the method: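 CMV internal-marker background readout in transiently transfected HepG2 cells bearing cis-regulated reporter units. Reporter mRNA is measured 24 h after dosing by RT-PCR and capillary electrophoresis, with bidirectional fitting against DMSO.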

[5] = ATG_DR4_LXR_CIS: Attagene CIS-FACTORIAL HepG2 Assay for human Liver X Receptor (LXR), DR4 submotif (AID 2282929); details: HepG2 Attagene DR4 cis-reporter, mRNA transcription; actives raise or lower the signal
Summary of the method: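 After transient transfection with multiplexed cis-promoter reporter units, HepG2 cells received test chemicals for 24 h. Reporter mRNA induction, detected by fluorescence after RT-PCR and capillary electrophoresis, was scored relative to DMSO.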

[6] = target: Aryl hydrocarbon receptor (Homo sapiens) (UniProt P35869); assay: ATG_Ahr_CIS: Attagene CIS-FACTORIAL HepG2 Assay for human Aryl Hydrocarbon Receptor (Ahr) (AID 2282930); details: HepG2 AhR cis-factorial reporter transcription; actives raise or lower the signal
Aryl hydrocarbon receptor (Homo sapiens), sequence (P35869 whole entry, looked up): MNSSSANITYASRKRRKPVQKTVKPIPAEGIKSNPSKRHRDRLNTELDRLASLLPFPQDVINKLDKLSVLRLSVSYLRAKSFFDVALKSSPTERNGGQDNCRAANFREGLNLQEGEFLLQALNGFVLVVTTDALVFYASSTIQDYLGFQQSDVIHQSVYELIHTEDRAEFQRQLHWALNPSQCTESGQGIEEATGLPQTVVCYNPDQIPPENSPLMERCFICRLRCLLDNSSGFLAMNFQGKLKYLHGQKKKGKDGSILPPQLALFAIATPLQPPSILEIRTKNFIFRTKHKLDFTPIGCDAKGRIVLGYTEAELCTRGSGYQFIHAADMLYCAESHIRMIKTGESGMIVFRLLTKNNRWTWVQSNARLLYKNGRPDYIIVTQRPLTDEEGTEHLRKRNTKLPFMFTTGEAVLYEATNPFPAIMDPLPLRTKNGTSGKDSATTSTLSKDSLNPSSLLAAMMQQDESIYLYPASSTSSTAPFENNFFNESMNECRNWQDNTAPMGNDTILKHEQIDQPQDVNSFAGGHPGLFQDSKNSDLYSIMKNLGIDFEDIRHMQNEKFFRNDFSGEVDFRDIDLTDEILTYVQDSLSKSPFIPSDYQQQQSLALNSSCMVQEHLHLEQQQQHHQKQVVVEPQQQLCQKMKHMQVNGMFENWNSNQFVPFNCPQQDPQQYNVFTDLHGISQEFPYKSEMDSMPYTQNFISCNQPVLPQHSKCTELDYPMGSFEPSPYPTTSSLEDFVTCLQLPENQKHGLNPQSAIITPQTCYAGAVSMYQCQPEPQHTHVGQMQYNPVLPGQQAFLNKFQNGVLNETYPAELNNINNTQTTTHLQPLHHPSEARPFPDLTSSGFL
Summary of the method: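 Read-out: reporter mRNA quantified by RT-PCR with fluorescent primer extension and capillary electrophoresis. Human HepG2 liver cells carried transfected cis-promoter reporter units and were exposed to chemical for 24 h; gain or loss fitted relative to DMSO.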

[7] = ATG_AP_1_CIS: Attagene CIS-FACTORIAL HepG2 Assay for human Activator Protein 1 (AP-1) (AID 2282931); details: HepG2 Attagene cis-factorial AP-1 reporter mRNA; actives raise or lower the signal
Summary of the method: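 After 24 h incubation with test chemical, RNA from transfected HepG2 cells was reverse-transcribed, amplified, fluorescently labelled and digested before capillary electrophoresis. Reporters were driven by cis-regulatory promoters; activity fitted bidirectionally versus DMSO.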

[8] = ATG_AP_2_CIS: Attagene CIS-FACTORIAL HepG2 Assay for human Activator Protein 2 (AP-2) (AID 2282932); details: HepG2 AP-2 cis-reporter, Attagene transcription factor profiling; actives raise or lower the signal
Summary of the method: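 HepG2 cells transiently transfected with cis-element reporter units and exposed for 24 h. Reporter mRNA measured by RT-PCR, FAM labelling, HpaI digestion and capillary electrophoresis. Changes in either direction fitted relative to DMSO.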

[9] = ATG_BRE_CIS: Attagene CIS-FACTORIAL HepG2 Assay for human Bone Morphogenetic Protein (BMP) Response Element (BRE) (AID 2282933); details: HepG2 BMP response element reporter, Attagene transcription factor profiling; actives raise or lower the signal
Summary of the method: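 Endogenous transcription factor activity at a BMP response element was monitored in transfected HepG2 cells 24 h after dosing. Fluorescent RT-PCR products were resolved by capillary electrophoresis, and activity was fitted in both directions versus DMSO.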

[10] = target: Retinoic acid receptor alpha (Homo sapiens) (UniProt P10276); assay: ATG_DR5_RAR_CIS: Attagene CIS-FACTORIAL HepG2 Assay for human Retinoic Acid Receptor Alpha (RARE), DR5 submotif (AID 2282934); details: HepG2 Attagene cis-factorial RARE DR5 reporter, mRNA; actives raise or lower the signal;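 for AC50: reporter responds to endogenous RAR alpha beta and gamma in HepG2 not RARA alone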
Retinoic acid receptor alpha (Homo sapiens), sequence (P10276 whole entry, looked up): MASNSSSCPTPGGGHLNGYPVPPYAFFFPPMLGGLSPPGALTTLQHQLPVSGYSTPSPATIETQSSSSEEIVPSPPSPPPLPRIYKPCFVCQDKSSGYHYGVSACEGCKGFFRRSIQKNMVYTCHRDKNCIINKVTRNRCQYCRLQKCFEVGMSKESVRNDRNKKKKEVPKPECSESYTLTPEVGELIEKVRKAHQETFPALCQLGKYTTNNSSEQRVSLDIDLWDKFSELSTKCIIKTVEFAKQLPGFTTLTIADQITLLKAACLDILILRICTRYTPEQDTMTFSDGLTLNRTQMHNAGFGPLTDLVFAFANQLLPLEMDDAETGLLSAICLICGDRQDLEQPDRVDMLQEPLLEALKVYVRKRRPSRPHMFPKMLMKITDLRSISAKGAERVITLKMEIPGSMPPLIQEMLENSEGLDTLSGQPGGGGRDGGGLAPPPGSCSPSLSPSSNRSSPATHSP
Summary of the method: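 Read-out: DR5-driven reporter transcript measured by RT-PCR, 6-FAM primer extension, HpaI digest and capillary electrophoresis. Human HepG2 liver cells carry transiently transfected cis-element reporter constructs; dosing lasts 24 h. Gain or loss of signal fitted against DMSO baseline.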

[11] = target: Transcription factor E2F1 (Homo sapiens) (UniProt Q01094); assay: ATG_E2F_CIS: Attagene CIS-FACTORIAL HepG2 Assay for human E2F Transcription Factor 1 (AID 2282935); details: HepG2 Attagene cis-reporter, E2F reporter RNA transcripts; actives raise or lower the signal
Transcription factor E2F1 (Homo sapiens), sequence (Q01094 whole entry, looked up): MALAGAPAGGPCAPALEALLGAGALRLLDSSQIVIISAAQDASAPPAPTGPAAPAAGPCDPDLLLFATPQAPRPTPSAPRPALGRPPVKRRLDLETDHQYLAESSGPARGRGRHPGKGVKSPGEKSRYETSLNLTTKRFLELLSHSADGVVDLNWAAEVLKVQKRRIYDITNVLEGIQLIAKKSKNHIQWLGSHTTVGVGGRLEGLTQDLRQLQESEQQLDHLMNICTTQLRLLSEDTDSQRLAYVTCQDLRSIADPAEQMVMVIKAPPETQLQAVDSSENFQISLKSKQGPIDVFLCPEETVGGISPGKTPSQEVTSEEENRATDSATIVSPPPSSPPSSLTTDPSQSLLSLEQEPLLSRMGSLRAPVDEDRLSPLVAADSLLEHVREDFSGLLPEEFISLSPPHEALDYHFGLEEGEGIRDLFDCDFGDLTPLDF
Summary of the method: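 Endogenous E2F1 activity read through cis-promoter reporter units transfected into HepG2. After 24 h compound treatment, reporter mRNA measured by RT-PCR, HpaI digestion and capillary electrophoresis. Bidirectional fit versus DMSO.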

[12] = ATG_E_Box_CIS: Attagene CIS-FACTORIAL HepG2 Assay for human Enhancer Box (E-box) (AID 2282936); details: HepG2 E-box cis-reporter transcription, actives raise or lower the signal
Summary of the method: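 HepG2 cells transiently transfected with multiplexed cis-element reporter units, dosed 24 h; reporter mRNA quantified by RT-PCR, 6-FAM labelling, HpaI digestion and capillary electrophoresis. E-box (USF1) signal fitted bidirectionally vs DMSO.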

[13] = ATG_M_61_CIS: Attagene CIS-FACTORIAL HepG2 Assay for M61 Transcription Factor (Internal Marker) (AID 2282937); details: HepG2 Attagene CIS-FACTORIAL M61 internal marker reporter; actives raise or lower the signal
Summary of the method: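 Using transiently transfected HepG2 liver cells, reporter transcript levels were assessed 24 h post-dosing by RT-PCR and capillary electrophoresis. Changes in either direction were fitted relative to DMSO controls.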

[14] = ATG_EGR_CIS: Attagene CIS-FACTORIAL HepG2 Assay for human Early Growth Response 1 (EGR1) (AID 2282938); details: HepG2 Attagene CIS-FACTORIAL EGR reporter mRNA; actives raise or lower the signal
Summary of the method: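 Fluorescent capillary-electrophoresis signal of reporter cDNA fragments serves as read-out. HepG2 cells bear transiently transfected cis-promoter reporter units and are exposed 24 h; gain- or loss-of-signal is fitted against DMSO.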

[15] = ATG_M_19_CIS: Attagene CIS-FACTORIAL HepG2 Assay for M19 Transcription Factor (Internal Marker) (AID 2282939); details: HepG2 Attagene CIS-FACTORIAL M19 internal marker reporter; actives raise or lower the signal
Summary of the method: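 Background-control endpoint from a multiplexed HepG2 reporter panel. Cells carrying cis-regulated reporter constructs are treated 24 h, then reporter transcripts are amplified, fluorescently labelled and sized by capillary electrophoresis. DMSO defines baseline.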

[16] = ATG_ERE_CIS: Attagene CIS-FACTORIAL HepG2 Assay for Estrogen Response Element (ERE) (AID 2282940); details: HepG2 ERE cis-reporter, Attagene RNA transcript; actives raise or lower the signal
Summary of the method: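 Cells used were human hepatoma HepG2, transfected with multiple reporter transcription units under cis-regulatory promoters. Reporter mRNA, read 24 h post-dosing via fluorescent RT-PCR products on capillary electrophoresis, was fitted bidirectionally relative to DMSO.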

[17] = ATG_Ets_CIS: Attagene CIS-FACTORIAL HepG2 Assay for human Erythroblast Transformation Specific (ETS) (AID 2282941); details: HepG2 ETS cis-reporter transcription, actives raise or lower the signal
Summary of the method: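 HepG2 cells transfected with multiple cis-regulated reporter units measuring endogenous ETS-driven transcription, 24 h after dosing. Reporter mRNA quantified by RT-PCR with capillary electrophoresis; bidirectional fit relative to DMSO.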

[18] = target: Hepatocyte nuclear factor 3-beta (Homo sapiens) (UniProt Q9Y261); assay: ATG_FoxA2_CIS: Attagene CIS-FACTORIAL HepG2 Assay for human Forkhead box A2 (FOXA2) (AID 2282942); details: HepG2 cis-reporter transcription factor activity, 24 h; actives raise or lower the signal
Hepatocyte nuclear factor 3-beta (Homo sapiens), sequence (Q9Y261 whole entry, looked up, the tested form may be a part): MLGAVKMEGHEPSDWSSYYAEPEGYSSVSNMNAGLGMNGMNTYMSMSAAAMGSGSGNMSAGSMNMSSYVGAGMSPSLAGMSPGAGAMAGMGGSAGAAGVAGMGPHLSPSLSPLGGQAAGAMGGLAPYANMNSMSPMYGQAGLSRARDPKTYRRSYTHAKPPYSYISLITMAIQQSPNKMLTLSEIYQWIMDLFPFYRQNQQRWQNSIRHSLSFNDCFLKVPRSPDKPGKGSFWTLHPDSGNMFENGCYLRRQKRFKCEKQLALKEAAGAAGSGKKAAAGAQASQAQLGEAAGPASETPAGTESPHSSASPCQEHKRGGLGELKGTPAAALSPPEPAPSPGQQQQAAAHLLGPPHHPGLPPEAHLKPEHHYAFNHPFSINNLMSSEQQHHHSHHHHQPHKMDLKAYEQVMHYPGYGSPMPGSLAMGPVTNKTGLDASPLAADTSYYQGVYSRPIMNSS
Summary of the method: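 Fluorescence signal of reporter cDNA fragments, separated by capillary electrophoresis, reflects endogenous transcription factor activity in transfected HepG2 after 24 h. Both increases and decreases fitted against DMSO.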

[19] = ATG_FoxO_CIS: Attagene CIS-FACTORIAL HepG2 Assay for human Forkhead box O (FoxO) (AID 2282943); details: HepG2 Attagene cis-reporter, FoxO element, mRNA; actives raise or lower the signal
Summary of the method: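 Read-out: fluorescence of 6-FAM-labelled reporter cDNA fragments resolved by capillary electrophoresis. Transiently transfected HepG2 cells were dosed for 24 h; activity fitted in both directions relative to DMSO controls.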

[20] = ATG_GATA_CIS: Attagene CIS-FACTORIAL HepG2 Assay for human GATA Binding Protein (AID 2282944); details: HepG2 GATA cis-element reporter, Attagene multiplex mRNA; actives raise or lower the signal
Summary of the method: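 Endogenous transcription factor activity was captured through cis-promoter-driven reporters in transfected HepG2 cells. After 24 h exposure, reporter transcripts were quantified by RT-PCR with fluorescent capillary electrophoresis, and responses fitted both directions against DMSO.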

CC1(C)NC(=O)NC1=O
outcome [1]: inactive | outcome [2]: inactive | outcome [3]: inactive | outcome [4]: inactive | outcome [5]: inactive | outcome [6]: inactive | outcome [7]: inactive | outcome [8]: inactive | outcome [9]: inactive | outcome [10]: inactive | outcome [11]: inactive | outcome [12]: inactive | outcome [13]: inactive | outcome [14]: inactive | outcome [15]: inactive | AC50 [16]: 26.3 µM (active) | outcome [17]: inactive | outcome [18]: inactive | outcome [19]: inactive | outcome [20]: inactive

COc1cc(S(=O)(=O)O)c(C)cc1N=Nc1c(O)ccc2cc(S(=O)(=O)O)ccc12
outcome [1]: inactive | outcome [2]: inactive | outcome [3]: inactive | outcome [4]: inactive | outcome [5]: inactive | outcome [6]: inactive | outcome [7]: inactive | outcome [8]: inactive | outcome [9]: inactive | outcome [11]: inactive | outcome [12]: inactive | outcome [13]: inactive | outcome [14]: inactive | outcome [15]: inactive | outcome [16]: inactive | outcome [17]: inactive | outcome [18]: inactive | outcome [19]: inactive | outcome [20]: inactive

COc1cc(/C=C/C(=O)CC(=O)/C=C/c2ccc(O)c(OC)c2)ccc1O
outcome [1]: inactive | outcome [2]: inactive | outcome [3]: inactive | AC50 [4]: 54.2 µM (active) | AC50 [5]: 58.3 µM (active) | AC50 [6]: 55.2 µM (active) | AC50 [7]: 54.7 µM (active) | AC50 [8]: 55.5 µM (active) | outcome [9]: inactive | AC50 [10]: 25.9 µM (active) | outcome [11]: inactive | AC50 [12]: 45.8 µM (active) | outcome [13]: inactive | AC50 [14]: 42.5 µM (active) | outcome [15]: inactive | outcome [16]: inactive | outcome [17]: inactive | outcome [18]: inactive | AC50 [19]: 33.4 µM (active) | outcome [20]: inactive

CCCCc1ccc2c(n1)[C@@H](c1ccc(OC)cc1C[C@H](C)C(=O)O)[C@H](C(=O)O)[C@H]2c1ccc2c(c1)OCO2
outcome [1]: inactive | outcome [2]: inactive | outcome [3]: inactive | outcome [5]: inactive | outcome [6]: inactive | outcome [7]: inactive | outcome [8]: inactive | outcome [9]: inactive | outcome [11]: inactive | outcome [12]: inactive | outcome [13]: inactive | outcome [14]: inactive | outcome [15]: inactive | outcome [16]: inactive | outcome [17]: inactive | outcome [18]: inactive | outcome [19]: inactive | outcome [20]: inactive
